The full ranking holds about 33,000 sequences; the median of “e-score” is about -0.053, and the highest 2% start at about 0.38. The full list was thinned out, with the highest values kept by preference.
Each sequence was assayed against T1, SIX1 homeodomain (reference allele) (human, UniProt Q15475 108-198) (assay: universal protein binding microarray; Universal all-10-mer PBM (8x60K, AMADID 030236), 300 nM GST-tagged protein, Alexa Fluor 488 anti-GST; buffer, salt, pH and temperature not stated (as in Berger); high values mean tight binding). Conditions: protein: ivt; tags: N-terminal GST; dsDNA, one strand shown.
T1 sequence: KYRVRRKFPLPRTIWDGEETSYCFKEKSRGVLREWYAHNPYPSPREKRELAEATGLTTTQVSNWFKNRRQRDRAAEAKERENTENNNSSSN
Summary of the method: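 GST-tagged homeodomains were made by in vitro transcription/translation and quantified by anti-GST western blot against a recombinant GST standard curve. They were applied in duplicate at 300 nM final concentration to universal 'all 10-mer' protein binding microarrays (8×60K format). Binding was quantified as 8-mer E-scores with the Universal PBM Analysis Suite.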

Sequence	binding signal
CAGGTATA	0.276 ± 0.0442 E-score
AATATTCC	0.251 ± 0.0499 E-score
GCGGATCA	0.448 ± 0.00571 E-score
ATGTATGA	0.261 ± 0.0176 E-score
GGATCACA	0.4356 ± 0.00108 E-score
CACTATCA	0.276 ± 0.0303 E-score
CTGTGATA	0.39 ± 0.0381 E-score
CATATCAG	0.436 ± 0.0183 E-score
TATCGCCA	0.36392 ± 0.000113 E-score
ATACTAAG	0.209 ± 0.0591 E-score
CCGATATA	0.333 ± 0.0187 E-score
GCGTCTCA	0.209 ± 0.0176 E-score
GGTATGTA	0.2127 ± 0.00178 E-score
AACGGTAT	0.234 ± 0.0543 E-score
CAGTATAC	0.295 ± 0.0256 E-score
GATATCAC	0.476 ± 0.018 E-score
ACCGGATC	0.417 ± 0.0393 E-score
CAAATATC	0.21 ± 0.0519 E-score
TAATCCTA	0.215 ± 0.0252 E-score
CCTATCGC	0.29 ± 0.0221 E-score
GGATCCAC	0.317 ± 0.0719 E-score
GATTACAC	0.164 ± 0.0334 E-score
ATCGGCTG	0.167 ± 0.0425 E-score
AATACGAG	0.233 ± 0.00564 E-score
ATTATACG	0.302 ± 0.0645 E-score

Sequence	binding signal
ACACCCAG	0.278 ± 0.0263 E-score
AATACCGA	0.321 ± 0.0139 E-score
CCGTATGA	0.217 ± 0.0235 E-score
GATCACCA	0.334 ± 0.0295 E-score
GATATATA	0.377 ± 0.0449 E-score
CAATATCC	0.37 ± 0.00402 E-score
GGATCAAC	0.39 ± 0.0049 E-score
CGAGGATA	0.384 ± 0.0112 E-score
GATCGAGA	0.295 ± 0.041 E-score
GATCTCCC	0.361 ± 0.00166 E-score
AGCGGGAT	0.289 ± 0.0282 E-score
ATCATTCC	0.291 ± 0.0446 E-score
GTCTGGTA	0.151 ± 0.048 E-score
CAGATAAC	0.191 ± 0.0157 E-score
ATACTGAA	0.173 ± 0.0413 E-score
AGTGATAC	0.489 ± 0.00626 E-score
GATCACAC	0.351 ± 0.0284 E-score
CTACAGTA	0.152 ± 0.00721 E-score
AGATCAAA	0.188 ± 0.0637 E-score
AGTATCTG	0.317 ± 0.0419 E-score
GGCTATCA	0.392 ± 0.0544 E-score
ACGGTGTC	0.437 ± 0.0187 E-score
TACCCACA	0.196 ± 0.0401 E-score
ACTGATAG	0.315 ± 0.0253 E-score
AATATCTA	0.259 ± 0.0807 E-score

Sequence	binding signal
AGACCATA	0.19 ± 0.0814 E-score
CTTCGATA	0.342 ± 0.0398 E-score
AGTATAGA	0.195 ± 0.0499 E-score
GGATCACC	0.438 ± 0.0243 E-score
ATCCCTGA	0.272 ± 0.0262 E-score
ATCATGAG	0.23 ± 0.0357 E-score
ATACCACG	0.291 ± 0.0123 E-score
ACTATCAC	0.279 ± 0.062 E-score
ATCTGAAC	0.179 ± 0.00772 E-score
ACAGATCG	0.2347 ± 0.00197 E-score
ATCCGCTA	0.243 ± 0.0351 E-score
ACGGTGAT	0.181 ± 0.00713 E-score
AAGATGAT	0.156 ± 0.09 E-score
CGGTTATC	0.309 ± 0.0176 E-score
GAAATACC	0.1851 ± 0.00123 E-score
ACCATCTA	0.159 ± 0.0813 E-score
ACACCTGA	0.281 ± 0.0355 E-score
ATGACACG	0.289 ± 0.0161 E-score
AAGTGATA	0.397 ± 0.0754 E-score
AGATATAC	0.38 ± 0.0393 E-score
TCATCTCA	0.298 ± 0.0135 E-score
GTGATATA	0.419 ± 0.016 E-score
AAAATGAT	0.187 ± 0.101 E-score
ACAGGATA	0.236 ± 0.0392 E-score
ATGCGGTA	0.265 ± 0.0333 E-score

Sequence	binding signal
CTGATAGC	0.319 ± 0.0368 E-score
CGAATATC	0.308 ± 0.00674 E-score
AGTGTCAC	0.253 ± 0.0143 E-score
CGGTATGA	0.225 ± 0.00643 E-score
ATATAGGG	0.229 ± 0.0134 E-score
GGCGGATA	0.403 ± 0.0134 E-score
GCTATATA	0.2534 ± 0.00173 E-score
GATGATGA	0.189 ± 0.0213 E-score
ATTGACAC	0.3147 ± 0.00157 E-score
CATGGATA	0.3 ± 0.00508 E-score
GTATCCAA	0.421 ± 0.0174 E-score
GATGTATA	0.306 ± 0.0136 E-score
GTATATAC	0.316 ± 0.0323 E-score
GGCAATAC	0.181 ± 0.00926 E-score
ATCCCCAA	0.294 ± 0.0584 E-score
AGTATCTC	0.376 ± 0.0377 E-score
ATCAGACC	0.201 ± 0.00705 E-score
ATGCACTA	0.159 ± 0.065 E-score
GAGCTGGA	0.177 ± 0.0153 E-score
ATCATCAC	0.228 ± 0.00571 E-score
ATCACCCG	0.397 ± 0.0282 E-score
ATACACAC	0.249 ± 0.0542 E-score
GTCAGATA	0.273 ± 0.0192 E-score
GCCGATCA	0.229 ± 0.0129 E-score
GCGATCGC	0.378 ± 0.0183 E-score

Sequence	binding signal
ATCTCCTG	0.298 ± 0.00608 E-score
ATATAGCA	0.248 ± 0.0375 E-score
GGATACCC	0.484 ± 0.00911 E-score
ATCTCGAG	0.215 ± 0.0177 E-score
ATAGATAG	0.167 ± 0.0369 E-score
CCCTCATC	0.176 ± 0.0843 E-score
GCATATGA	0.167 ± 0.0211 E-score
AGGGGGTA	0.294 ± 0.0383 E-score
ACTCGATA	0.303 E-score
GGCGATGA	0.193 ± 0.0619 E-score
CAGAACAA	0.176 ± 0.0355 E-score
ATAACATC	0.165 ± 0.0558 E-score
CGTCTAAG	0.193 ± 0.0194 E-score
GAGGGATC	0.397 ± 0.00899 E-score
CCTGATCC	0.387 ± 0.0469 E-score
AGATCGGA	0.255 ± 0.00445 E-score
ATTATACC	0.389 ± 0.0376 E-score
AATATGGT	0.177 ± 0.105 E-score
ATCTACCG	0.23245 ± 0.00017 E-score
AGTCGATA	0.257 ± 0.0323 E-score
GATCCTGC	0.353 ± 0.0135 E-score
TACCCGCA	0.161 ± 0.0756 E-score
ATCCACGA	0.154 ± 0.0369 E-score
ACGATTAA	0.152 ± 0.0367 E-score
AGGAATAC	0.2106 ± 0.00182 E-score

Sequence	binding signal
GGTATATA	0.384 ± 0.0217 E-score
ATCGGTGA	0.232 ± 0.0224 E-score
TATCCAGA	0.3343 ± 0.00221 E-score
ACGGATCT	0.324 ± 0.0553 E-score
CAATATCA	0.306 ± 0.111 E-score
AGGATCCT	0.385 ± 0.0102 E-score
GATAGGGC	0.285 ± 0.0546 E-score
GCTGATAC	0.459 ± 0.00926 E-score
GAGATCCA	0.332 ± 0.0213 E-score
AGTGATCC	0.4519 ± 0.00218 E-score
ACACCTCC	0.347 ± 0.0177 E-score
ACGCATCT	0.169 ± 0.0233 E-score
ATCGCCCC	0.253 ± 0.0184 E-score
AATAGTAT	0.251 ± 0.0966 E-score
TAGGATCA	0.409 ± 0.017 E-score
GTATAAAA	0.246 ± 0.0491 E-score
AAATGATA	0.415 ± 0.0488 E-score
CAGGATTA	0.213 ± 0.0434 E-score
GGGCGATA	0.347 ± 0.0047 E-score
ATATCCAG	0.373 ± 0.0215 E-score
ATAAATAT	0.168 ± 0.1 E-score
ACACCCTC	0.306 ± 0.00827 E-score
TAGATCTA	0.175 ± 0.0374 E-score
ATCATGCG	0.24 ± 0.02 E-score
TAATATGA	0.196 ± 0.0472 E-score

Sequence	binding signal
ATGAGCTC	0.166 ± 0.0357 E-score
CAGATCCG	0.322 ± 0.0638 E-score
CTATCATC	0.34 ± 0.0172 E-score
CCAGATCC	0.332 ± 0.0766 E-score
ACCCAGCT	0.181 ± 0.00331 E-score
AAACACCC	0.253 ± 0.0462 E-score
GATCCAAA	0.207 ± 0.0442 E-score
AGGTAGAT	0.2625 ± 0.00214 E-score
CCGGATGA	0.275 ± 0.0448 E-score
TGGATCAA	0.3057 ± 0.00301 E-score
ATAGCCGG	0.22519 ± 0.00017 E-score
ACACCTTA	0.238 ± 0.0937 E-score
GATCCACC	0.394 ± 0.0435 E-score
CCGGTATC	0.465 ± 0.014 E-score
TAGGATGA	0.199 ± 0.0352 E-score
AGATACTA	0.316 ± 0.0687 E-score
GGATCTCA	0.298 ± 0.0172 E-score
ATATACTA	0.256 ± 0.0638 E-score
CTATAATC	0.157 ± 0.0879 E-score
TATACCCA	0.401 ± 0.0193 E-score
ATACATCC	0.365 ± 0.0231 E-score
GTATCAGA	0.466 ± 0.0136 E-score
